Source: PubChem BioAssay
VACV mCherry inh – vaccinia inhibition (mCherry reporter); 310,000 compounds, 0.63% hits; Vaccinia virus mCherry reporter infection, fluorescence; Potency, µM (titrated, usually from 36.5 µM), for inactives: at the highest dose activity change, negative = inhibition, usual class: inhibitors; calls by dose curve; tested in A549 cells; further: potency means the concentration at half of the fitted maximal effect; nearly all actives have a fitted effect of over 35% in size
HCMV antiviral – blocks human cytomegalovirus replication. activity change, negative = inhibition, % at 57.5 µM. AID 1259415. 410,000 compounds, 4.5% hits. HFF cells, HCMV-luciferase reporter, 72 h; stronger effect = lower value; in the data active means activity change below about -60%; inconclusive means no clear call, values can overlap the other calls; inactive means above about -39%
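HFF cells seeded 16 h at 37C, treated with compounds, infected with luciferase-reporter HCMV at MOI 1 PFU/cell; luciferase read at 72 h post infection, normalized to buffer-only and Salinomycin controls.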
TbPYK inhibitor – inhibitors of Trypanosoma brucei pyruvate kinase. AID 624173. TbPYK enzyme, Kinase-Glo Plus ATP luminescence, 45 min. Q57TT1. Potency, µM (series often up to 76.8 µM), without a hit: at the highest dose activity, negative = inhibition, most hits filed as inhibitors. 410,000 compounds, 0.12% hits; further: potency means the concentration at half of the fitted maximal effect; nearly all actives have a fitted effect of over 50% in size
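Enzyme and substrate buffer are dispensed first and compound is pin-transferred. ADP at 130 uM final then starts the reaction, which runs 45 min at room temperature. Detection reagent is added for 10 min before luminescence is imaged.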
LmPK inhibitor – inhibitors of Leishmania mexicana pyruvate kinase | purified LmPK, Kinase-Glo ATP luminescence, 1 h | 290,000 compounds, 0.37% hits | AID 1721 | Q27686 | Potency, µM (top dose mostly 57.5 µM), inactives show at the top dose activity change, negative = inhibition, hits mostly inhibitors; further: potency means the concentration at half of the fitted maximal effect
Target sequence (Q27686 whole entry, looked up): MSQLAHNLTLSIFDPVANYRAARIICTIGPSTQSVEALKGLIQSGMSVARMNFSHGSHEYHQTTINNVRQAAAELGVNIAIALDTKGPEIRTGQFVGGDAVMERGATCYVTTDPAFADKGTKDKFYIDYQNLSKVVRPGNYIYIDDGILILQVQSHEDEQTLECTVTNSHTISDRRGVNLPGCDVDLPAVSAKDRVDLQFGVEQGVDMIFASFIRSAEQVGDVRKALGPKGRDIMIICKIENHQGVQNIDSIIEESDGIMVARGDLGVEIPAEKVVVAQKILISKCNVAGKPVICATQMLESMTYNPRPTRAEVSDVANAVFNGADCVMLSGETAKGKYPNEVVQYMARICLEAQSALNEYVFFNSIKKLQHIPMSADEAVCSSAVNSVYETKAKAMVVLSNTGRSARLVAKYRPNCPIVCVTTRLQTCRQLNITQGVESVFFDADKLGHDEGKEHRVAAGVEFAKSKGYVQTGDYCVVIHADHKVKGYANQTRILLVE
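Purified LmPK (0.1 nM) converted ADP (0.1 mM) to ATP with PEP (0.5 mM) in imidazole buffer pH 7.2 with KCl and MgCl2, 1 h at room temperature. ATP was read by Kinase-Glo luminescence; data normalized to uninhibited and no-enzyme controls.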
Vaccinia Venus – inhibitors of vaccinia virus (Venus reporter). AID 720580. Potency, µM (doses to about 36.5 µM), inactives show at the top dose activity change, negative = inhibition, actives largely listed as inhibitors. 330,000 compounds, 0.46% hits. Vaccinia virus Venus reporter expression, fluorescence; calls by dose curve; tested in A549 cells; further: potency means the concentration at half of the fitted maximal effect; nearly all actives have a fitted effect of over 30% in size
* = called active by the depositor; i = inactive; ? = inconclusive; nt = no result given; + = active, no number; [ ] = dose if it differs, or a comment. The list is not random: actives were taken first. Their share in the collection is about 5%. Unless noted, the call rests on the fitted dose curve; in most records, active means well fitted curve in the direction sought with a large enough effect; inconclusive means small, poorly fitted or top-dose-only effect, or another doubt; inactive means no such curve, though single readings can be large; an effect the other way counts as inactive or inconclusive. On the % scale 0 is the no-effect control and ±100 the full control effect.

SMILES | VACV mCherry inh | HCMV antiviral | TbPYK inhibitor | LmPK inhibitor | Vaccinia Venus
CC(=O)c1cccc(NC(=O)C2Cc3c(-c4ccco4)ccnc3O2)c1 (stereo unspecified) | -2% | -62* | -11% | nt | -15%
CN(C)c1ccnc2sc3c(=O)n(-c4ccccc4)cnc3c12 | nt | -23 | 1% | 4% | nt
Cc1cc(NC(=O)CCCn2ccc([N+](=O)[O-])n2)n(Cc2ccc(F)cc2)n1 | -14% | -84* | -10% | 8% | -2%
CC(=O)Nc1ccc(S(=O)(=O)c2ccnc3cc(Cl)ccc23)cc1 | ? | -83* | 2% | nt | ?
CCNc1c2c(nc3ccccc13)CC(C)(C)CC2=O | nt | -22 | -17% | -1% | -37%
COc1ccc(-c2oc3ccccc3c(=O)c2OC(=O)c2ccc(C)cc2)cc1 | nt | -75* | -7% | 9% | ?
CC(=O)Nc1ccc(-c2ccnc(-c3ccc(NC(C)=O)cc3)n2)cc1 | -14% | 17 | 0% | 11% | -8%
S=C(NCCC(c1ccccc1)c1ccccc1)Nc1cccc(Cl)c1 | -6%[1.46 µM] | -34 | -4% | -1% | ?
Cc1ccc(OCc2cc(C(=O)N(C)CCc3ccccn3)no2)cn1 | nt | -63* | -1% | 1% | nt
O=C(Cn1c(-c2ccccc2)c[n+]2ccsc12)c1ccc(Br)cc1 | i | -74* | 3% | 2% | 2%
Cc1scc(C(=O)N/N=C/c2ccco2)c1C | nt | 13 | 5% | -8% | nt
Cc1ccc(C(C)C)c(OCCCN(C)Cc2ccccc2)c1 | -21% | -27 | -4% | 0% | -13%
COc1ccc(CNC(=O)CN(C)S(=O)(=O)c2ccc(Br)s2)cc1 | -4% | 0 | 5% | 3% | -7%
O=C(C1CCN(S(=O)(=O)N2CCOCC2)CC1)N1CCN(c2ccc(F)cc2)CC1 | -12% | -74* | -1% | 0% | -8%
CN(CCc1ccccn1)C(=O)c1cc(COc2ccc(F)cc2F)on1 | -1% | ? | 1% | 0% | -16%
COCCn1c(C)cc(C2=NNC(=NC3CC3)SC2)c1C | i | -96* | ? | ? | -4%
Oc1cccc(-c2nc3c4c(ncn3n2)-c2ccccc2CC42CCCC2)c1 | 13µM* | -93* | 3% | -9% | 18µM*
Cc1ccccc1C(=O)N(Cc1cccs1)C1CCS(=O)(=O)C1 (stereo unspecified) | -13% | -84* | -2% | -4% | -4%
Cc1cccc(CN2CCc3c([nH]c4ccccc34)C2CC(C)C)n1 (stereo unspecified) | -16% | 66 | -4% | 2% | -6%
COc1ccc(CCc2cc(OC)c(OC)c(OC)c2)cc1 | -12% | ? | -17% | nt | -26%
CC(C)(Oc1ccc(Cl)cc1)C(=O)NCCN1C(=O)S/C(=C/c2cccnc2)C1=O | -14% | ? | 5% | 2% | -12%
CCOc1ccc(NC(=O)[C@H](Cc2ccccc2)N2Cc3ccccc3C2=O)cc1 | -5% | 7 | -1% | nt | -4%
COc1ccc(CNC(=O)[C@@H]2CCCN2C(=O)[C@@H]2Cc3ccccc3CN2C(=O)OC(C)(C)C)cc1 | i | 1 | -5% | 2% | -10%
Clc1ncnc2scc(-c3ccccc3)c12 | -22% | 13 | -1% | 0% | -9%
CCc1ccc(/C=C/C(=O)c2c(C)cc(C)[nH]c2=O)cc1 | nt | -95* | -1% | 1% | ?
SMILES | VACV mCherry inh | HCMV antiviral | TbPYK inhibitor | LmPK inhibitor | Vaccinia Venus
COc1c(F)c(F)c(C(=O)Nc2ccc(N3CCN(C(C)=O)CC3)c(Cl)c2)c(F)c1F | nt | -83* | -3% | 3% | nt
COc1ccc(N2CCN(Cc3csc(C)c3-c3ccc(C)cc3)CC2)cc1 | -13% | -68* | 0% | 12% | -2%
CCCN(C(=O)COc1cc(=O)n(CC)c2ccccc12)c1ccc(C(C)C)cc1 | -16% | -102* | 1% | nt | 2%
O=C(CSc1ccccn1)N/N=C/c1cccc([N+](=O)[O-])c1 | -10% | -25 | -1% | 2% | -1%
COc1ccc(-n2ncc3c(N4CCN(c5cccc(C)c5)C(C)C4)ncnc32)cc1 (stereo unspecified) | ? | -66* | -17% | nt | ?
CCOc1ccc(S(=O)(=O)Nc2ccc(C(=O)N(CC)CC(=O)NCc3cccs3)cc2)cc1 | i | -72* | 1% | nt | -16%
CCc1ccc(N2C=C(C(=O)OC)C(c3ccc(OC)cc3)C(C#N)=C2N)cc1 (stereo unspecified) | ? | -77* | nt | nt | ?
O=C(COC(=O)c1c(Cl)cccc1Cl)NC1CCCCCCC1 | nt | -17 | 0% | nt | nt
